# JMJD2A Tudor: blocks the human JMJD2A Tudor domain; hit rate 4.4% among 390,000; Potency, µM (titrated, usually from 114 µM), usual class: inhibitors; O75164; AlphaScreen JMJD2A-Tudor / H3K4me3 peptide binding; further: nearly all actives have a fitted effect of over 50% in size
# HP1b chromo inh: inhibitors of HP1-beta chromodomain binding to methylated histone tails; P83916; AID 540317; hit rate 0.56% among 390,000; AlphaScreen HP1-beta / biotin-H3K9me3 peptide binding; Potency, µM (series often up to 114 µM), actives largely listed as inhibitors; further: nearly all actives have a fitted effect of over 70% in size
#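 Compound inhibition of the preformed complex between 50 nM HP1-beta and 50 nM biotinylated H3K9me3 peptide was read by AlphaScreen. Buffer was PBS pH 7.4 with 0.01% Tween-20. Incubations ran 30 min at room temperature, with 10 ug/mL donor/acceptor beads.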
# BAZ2B block: blocks human BAZ2B | Q9UIF8 | AlphaScreen BAZ2B-H3K14Ac peptide displacement | Potency, µM (highest dose often 114 µM), most hits filed as inhibitors | hit rate 4.4% among 360,000; further: nearly all actives have a fitted effect of over 60% in size
#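 Compounds, titrated to a top concentration of 110 uM, were incubated 30 min at room temperature with preformed BAZ2B/acetyl-K14 H3 peptide complex (50 nM each). Proximity signal was measured by AlphaScreen after 20 min with beads.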
# L3MBTL1 inh-1: blocks human L3MBTL1; AlphaScreen L3MBTL1–H3K9me1 peptide binding; AID 485360; Potency, µM (titrated, usually from 57.1 µM), hits mostly inhibitors; hit rate 0.66% among 230,000; Q9Y468; further: nearly all actives have a fitted effect of over 60% in size
# Target sequence (Q9Y468 whole entry, looked up): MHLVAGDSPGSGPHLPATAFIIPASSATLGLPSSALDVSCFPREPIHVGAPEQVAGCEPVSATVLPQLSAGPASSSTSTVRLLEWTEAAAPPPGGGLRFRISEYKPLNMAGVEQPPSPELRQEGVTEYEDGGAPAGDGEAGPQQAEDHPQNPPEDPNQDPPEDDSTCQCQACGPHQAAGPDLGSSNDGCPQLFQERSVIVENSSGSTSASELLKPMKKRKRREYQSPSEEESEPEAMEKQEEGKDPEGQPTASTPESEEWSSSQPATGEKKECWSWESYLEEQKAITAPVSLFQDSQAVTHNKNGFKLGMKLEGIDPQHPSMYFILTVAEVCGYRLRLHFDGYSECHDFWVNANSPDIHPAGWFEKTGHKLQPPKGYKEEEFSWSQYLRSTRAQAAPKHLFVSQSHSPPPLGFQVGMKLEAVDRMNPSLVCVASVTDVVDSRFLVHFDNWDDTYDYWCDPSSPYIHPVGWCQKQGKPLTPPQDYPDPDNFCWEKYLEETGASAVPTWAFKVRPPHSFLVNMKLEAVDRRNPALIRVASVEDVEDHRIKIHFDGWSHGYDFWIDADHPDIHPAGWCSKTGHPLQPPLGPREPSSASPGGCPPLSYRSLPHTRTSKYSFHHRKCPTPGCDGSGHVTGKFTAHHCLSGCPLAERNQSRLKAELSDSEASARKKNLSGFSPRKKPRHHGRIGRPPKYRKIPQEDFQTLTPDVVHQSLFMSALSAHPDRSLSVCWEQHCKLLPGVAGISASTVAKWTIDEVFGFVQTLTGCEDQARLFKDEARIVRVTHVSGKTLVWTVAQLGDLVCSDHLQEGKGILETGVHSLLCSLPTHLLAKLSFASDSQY
#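 L3MBTL1 50 nM + b-AHA-H3(1-15)K9me1 75 nM, 30 min RT; compound added, 30 min RT; streptavidin donor/Ni-chelate acceptor beads 10 ug/mL each final, 30 min RT dark; AlphaScreen read.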
# G9a inh: blocks human histone lysine methyltransferase G9a; Q96KQ7; G9a H3K9 monomethylation, AlphaScreen, 2 h; Potency, µM (top dose mostly 102 µM), most hits filed as inhibitors; hit rate 8.8% among 350,000; further: nearly all actives have a fitted effect of over 75% in size
#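 Chemiluminescent proximity detection of H3K9 monomethylation, read after 10 min bead incubation in the dark. Reaction: 20 nM G9a, 500 nM biotin-H3K9 peptide, 20 uM SAM cofactor, 2 h, room temperature, following 15 min enzyme-compound preincubation.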
# L3MBTL1 inh-2: validation of human L3MBTL1 methyl-lysine binding inhibitors; hit rate 91% among 500; AID 540279; L3MBTL1 methyl-lysine binding inhibition, biochemical qHTS; shares compounds with L3MBTL1 inh-1; Potency, µM, actives largely listed as inhibitors; further: nearly all actives have a fitted effect of over 70% in size
# AlphaScreen ctr2: AlphaScreen signal inhibition, L3MBTL1 hit counter-screen; shares compounds with L3MBTL1 inh-1; AlphaScreen counterscreen, signal inhibition; Potency, µM (highest dose often 57.1 µM), hits mostly inhibitors; 500 tested, under 10 active
# Hits are given with their value; - = inactive; ? = inconclusive; . = no result shown; [ ] = remark or other dose. Most compounds without a hit are left out; they make up all but 11% or so of the library. The call rests on the fitted dose curve; in most records, active means well fitted curve in the direction sought with a large enough effect; inconclusive means small, poorly fitted or top-dose-only effect, or another doubt; inactive means no such curve, though single readings can be large; an effect the other way counts as inactive or inconclusive.
SMILES,JMJD2A Tudor,HP1b chromo inh,BAZ2B block,L3MBTL1 inh-1,G9a inh,L3MBTL1 inh-2,AlphaScreen ctr2
COc1ccc(S(=O)(=O)Nc2ccc3c(c2)OCO3)cc1,-,-,-,-,-,.,.
COc1ccc(NC(=O)c2cc3ccccc3o2)c(OC)c1,-,-,-,.,-,.,.
N#Cc1nc(-c2cccc3ccccc23)oc1NCC#CCOC(=O)c1cccs1,.,.,-,-,-[12.7 µM],.,.
O=C(NC1C(=O)NNC1c1ccccc1)c1ccccc1 (stereo not drawn),-,-,-,-,-,.,.
Cc1cc2c(c(=O)o1)C1O[C@](c3ccsc3)(Cc3cc(C#N)ccc31)O2,.,.,?,.,-[2.33 µM],.,.
CCCCN(CC)CCCn1cnc2c([nH]c3ccc(Cl)cc32)c1=O,-,-,-,.,-,.,.
COc1ccc(NC(=O)C(c2ccccn2)N(C(C)=O)c2ccc(C)cc2)cc1 (stereo not drawn),-,-,-,-,-,.,.
COc1ccc(-c2nnc3c4ccccc4c(-c4ccccc4)nn23)cc1,-,-,-,.,-,.,.
COc1ccc(NC(=O)Cn2ncc(Cl)c(Cl)c2=O)cc1S(=O)(=O)N1CCOCC1,-,-,?,14.1µM,-,11.9,-
O=C(Nc1ccc2nc(-c3ccco3)c(-c3ccco3)nc2c1)N1CCN(c2ccccn2)CC1,?,25µM,?,3.2µM,2.5µM,3,-
COc1cc(/C=C2\SC(=Nc3ccc(Cl)c(C(=O)O)c3)NC2=O)c(Br)c(Br)c1O,79.4µM,?,44.7µM,31.6µM,31.6µM,2.99,?
COc1ccc2c(c1)c(=O)oc1c(C)c(OCc3cc(C(=O)O)oc3C)ccc12,28.2µM,?,?,35.5µM,?,10.6,-
O=C1c2ccccc2NC(c2cccc(O)c2)N1Cc1ccco1 (stereo not drawn),-,-,-,-,-,.,.
Cc1ccc(-c2cc(C(=O)O)c3cc(Br)ccc3n2)o1,25.1µM,-,56.2µM,31.6µM,1.26µM,21.2,-
O=C(CN1C(=O)COc2ccc(S(=O)(=O)N3CCCCCC3)cc21)N1CCN(c2ccc(Cl)cc2)CC1,?,-,-,.,-,.,.
O=C1NC(=O)/C(=C\c2ccc(O)cc2O)S1,20µM,?,28.2µM,3.98µM,17.8µM,1.68,?
CN(c1ccc(OCC(=O)N2CCOCC2)cc1)S(=O)(=O)c1ccc(Cl)cc1,-,-,-,.,-,.,.
Cc1ccccc1Nc1nnc(SCC(=O)NC(=O)NCc2ccco2)s1,?,-,-,28µM,35µM,9.5,-
Oc1c(C(Nc2cccc(C(F)(F)F)c2)c2ccncc2)ccc2cccnc12 (stereo not drawn),31.6µM,-,20µM,22.4µM,28.2µM,21.2,-
CC(/C=N/NC(=O)c1ccncc1)=C\c1ccc(C(C)C)cc1,-,-,-,?,-,.,.
O=C(CSc1nc(-c2ccccc2)nc2ccc(F)cc12)Nc1ccc(C(=O)O)cc1,35µM,-,50µM,40µM,45µM,?,?
O=C(CSc1nnc(COc2ccccc2Cl)o1)NC(=O)NCc1ccco1,?,?,40µM,14µM,50µM,12,-
Cc1c(C(=O)OCC2CCCO2)[nH]c2c1C(=O)CC(c1ccco1)C2 (stereo not drawn),?,?,22.4µM,14.1µM,17.8µM,5.97,-
O=C1c2c(O)cc(O)cc2O[C@H](c2ccc(O)c(O)c2)[C@@H]1O,.,.,?,.,-,.,.
C=CCn1c(-c2ccccc2)n[nH]c1=S,?,-,-,-,-,.,.
SMILES,JMJD2A Tudor,HP1b chromo inh,BAZ2B block,L3MBTL1 inh-1,G9a inh,L3MBTL1 inh-2,AlphaScreen ctr2
C[C@H](CO)N1C[C@H](C)[C@@H](CN(C)Cc2ccc(Cl)c(Cl)c2)Oc2c(NS(=O)(=O)c3cccs3)cccc2C1=O,?,-,.,-,.,.,.
CC(C)CN1CC2(CCN(S(=O)(=O)c3ccccc3)CC2)C1,.,.,.,.,-[12.7 µM],.,.
COCCN(C(=O)COC(=O)c1cc2c(s1)CCC2)c1c(N)n(Cc2ccccc2)c(=O)[nH]c1=O,8.91µM,-,8.91µM,2.51µM,10µM,0.844,-
CCOC(=O)C(C)Sc1nc(-c2ccccn2)ncc1OC (stereo not drawn),-[11.4 µM],-,3.16µM,25.1µM,-,26.7,?
O=C(Nc1ccc2nc(SCC(=O)N3CCCc4ccccc43)sc2c1)c1ccccc1,-,-,-,.,-,.,.
O=C1CCCC2=C1C(c1ccc(O)c(O)c1)c1c(ccc3ncccc13)N2 (stereo not drawn),-[11.4 µM],?,44.7µM,2µM,3.55µM,21.2,-
CCc1cccc(NC(=O)CNS(=O)(=O)c2ccc3nc(C)sc3c2)c1,-,-,-,.,-,.,.
CSCCC(NS(=O)(=O)c1ccc(C)c(C(=O)O)c1)C(=O)O (stereo not drawn),-,-,-,8.9µM,?,?,-
Cc1ccc(NC(=O)CN2C(=O)S/C(=C/c3ccc(-c4cccc(C(=O)O)c4)o3)C2=O)cc1,45µM,?,16µM,35µM,.,27,-
NC(=O)c1ccc(NC(=O)COC(=O)/C=C/c2ccc(Br)o2)cc1,20µM,?,.,14µM,.,6.7,-
c1ccc(-c2nc(-c3ccncc3)n[nH]2)nc1,2.82µM,-,2.51µM,3.16µM,.,4.74,-
COC(=O)c1sc2nc(N3CCCCC3)c3c(c2c1N)CCCC3,-,-,-,.,-,.,.
O=C(Nc1nc2ccc(F)cc2s1)C1CCN(S(=O)(=O)c2cc([N+](=O)[O-])ccc2Cl)CC1,?,-,?,28µM,22µM,6.7,?
CCn1c(SC(C)C(=O)O)nc2sc3c(c2c1=O)CCC3 (stereo not drawn),89µM,-,50µM,28µM,?,3.4,-
Cc1cc(C(=O)COC(=O)c2cc(Cl)c(O)c(Cl)c2)c(C)n1C,50.1µM,?,50.1µM,28.2µM,-[12.7 µM],4.74,?
O=C(O)CNc1ccccc1C(=O)O,56µM,-,?,22µM,.,3,-
COC(=O)COc1ccc(C2Nc3c(Cl)ccc(C(=O)O)c3C3C=CCC32)cc1 (stereo not drawn),44.7µM,?,50.1µM,20µM,12.6µM,16.8,-
S=C(NCCCn1ccnc1)NC1CCCCC1,-,-,-,-,-,.,.
COc1ccc2nc(-n3c(O)c(C4=c5ccccc5=NC4=O)[nH]c3=S)sc2c1,?,?,12.6µM,3.16µM,?,3.36,?
COc1cc(C2NC(=S)NC(C)=C2C(=O)c2ccccc2)ccc1O (stereo not drawn),-,-,?,-,-,.,.
O=C(N/N=C/c1sc(N2CCOCC2)nc1-c1ccccc1)c1ccccc1Cl,-[11.4 µM],-,-,-,-,.,.

# Bioassay records as filed in PubChem.
